Results taken from article PMC4336329 (PLoS ONE, 2015).
About 14,000 (4.5%) of roughly 310,000 compounds showed an effect of 50% or more. Effects have a minus sign here. The full list was thinned out, with strong results kept by preference.

biological target: human ether-à-go-go-related gene (hERG) potassium channel (human, UniProt Q12809); test: primary screen, population patch clamp on CHO cells stably expressing hERG; higher = less effect of the substance
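Further: peak tail current of the secondary pulse compared with the same well before compound.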

Sequence of human ether-à-go-go-related gene (hERG) potassium channel (Q12809 whole entry, looked up): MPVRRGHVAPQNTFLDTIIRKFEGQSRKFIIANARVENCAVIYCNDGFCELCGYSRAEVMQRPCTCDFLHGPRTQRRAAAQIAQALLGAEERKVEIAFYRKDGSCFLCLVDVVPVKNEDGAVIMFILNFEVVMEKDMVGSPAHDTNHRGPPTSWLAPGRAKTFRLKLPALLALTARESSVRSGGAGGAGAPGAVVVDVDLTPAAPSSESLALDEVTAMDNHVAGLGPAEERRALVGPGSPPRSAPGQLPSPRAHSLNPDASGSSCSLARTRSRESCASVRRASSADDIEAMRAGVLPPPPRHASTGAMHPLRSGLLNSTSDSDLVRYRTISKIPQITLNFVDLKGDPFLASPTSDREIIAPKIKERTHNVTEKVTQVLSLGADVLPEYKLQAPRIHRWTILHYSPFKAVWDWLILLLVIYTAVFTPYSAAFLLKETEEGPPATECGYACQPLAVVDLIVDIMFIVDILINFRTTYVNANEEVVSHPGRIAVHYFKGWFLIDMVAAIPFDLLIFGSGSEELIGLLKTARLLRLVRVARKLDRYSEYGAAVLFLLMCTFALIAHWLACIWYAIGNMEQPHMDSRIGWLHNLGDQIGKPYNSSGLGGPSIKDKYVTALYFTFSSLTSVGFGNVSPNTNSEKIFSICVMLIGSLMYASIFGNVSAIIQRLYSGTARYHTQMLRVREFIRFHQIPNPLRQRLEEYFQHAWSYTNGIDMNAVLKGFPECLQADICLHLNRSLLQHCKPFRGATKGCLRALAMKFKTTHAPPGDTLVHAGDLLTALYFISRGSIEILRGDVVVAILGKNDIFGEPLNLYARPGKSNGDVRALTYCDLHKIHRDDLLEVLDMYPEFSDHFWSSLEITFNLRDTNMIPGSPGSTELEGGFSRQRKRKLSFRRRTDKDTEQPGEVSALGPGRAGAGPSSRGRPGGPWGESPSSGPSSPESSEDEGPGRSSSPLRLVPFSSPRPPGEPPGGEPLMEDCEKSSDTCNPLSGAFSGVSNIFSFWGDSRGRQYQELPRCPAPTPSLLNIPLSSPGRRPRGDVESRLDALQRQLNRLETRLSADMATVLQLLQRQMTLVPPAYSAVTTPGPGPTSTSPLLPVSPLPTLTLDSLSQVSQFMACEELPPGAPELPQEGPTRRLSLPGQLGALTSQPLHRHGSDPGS

SMILES | hERG current change (%, negative = inhibition) at 10uM [%]
Cc1ccc2c(C(=O)CN3CCCC(C)C3)c(C)[nH]c2c1 (stereo not drawn) | -14.8
COc1ccc(NC(=O)CN2C(=O)C(C)Oc3ccccc32)c(OC)c1 (stereo not drawn) | -10.4
COCCNC(=O)CCn1nc(-c2ccc(Cl)cc2)ccc1=O | -30.2
COc1ccc(Cl)cc1C(=O)CSc1nnnn1C1CCCC1 | -6.05
COc1ccc(Cn2c(C(F)(F)F)ccc(C(N)=O)c2=O)cc1 | 1.62
CCN1CCN(c2ccc(NC(=O)c3cc4ccccc4cc3OC)cc2C)CC1 | -48.7
COc1ccccc1/C=N/NC(=O)CC(=O)NCc1cccnc1 | 7.63
O=C1C2C3C=CC(C4CC34)C2C(=O)N1CCc1ccccc1 (stereo not drawn) | 3.23
COc1ccc2c(c1O)-c1c(OC)c(OC)cc3c1[C@H](C2)N(C)CC3 | -36.5
CCCCC(CC)C(=O)Nc1cc(C(=O)NCc2ccc(C)cc2)ccc1N1CCC2(CC1)CC(c1ccccc1)=NO2 (stereo not drawn) | 2.86
CC1CCN(c2ccc3c(c2)S(=O)(=O)c2ccccc2C3=O)CC1 | 7.82
O.O=C(O)c1cc(=O)c2c(Cl)cc(Cl)cc2[nH]1 | -51.9
CCC(CC)C(=O)NCCc1cc2c(C)ccc(C)c2[nH]c1=O | 2.39
COc1ccc(NC(=O)CSc2nc3ccccc3c(=O)n2C)cc1 | 4.53
COc1cccc(CN2CCN(Cc3ccc(O)c(OC)c3)CC2CCO)c1 (stereo not drawn) | -5.76
CC1CCc2c(sc3ncnc(NCCN4CCOCC4)c23)C1 (stereo not drawn) | -54.6
CCCNC(=O)c1ccc(N2CCC3(CC2)CC(c2ccccc2)=NO3)c(NC(=O)c2cccc(C)c2)c1 | -18.6
Cc1ccc(S(=O)(=O)NCCS(=O)(=O)N2CCN(c3ccccc3)CC2)cc1 | -1.5
O=C(NC1CCCCCC1)c1ccc2c(=O)n3c(nc2c1)CCCCC3 | -51
COc1ccc(CCn2c(N)c(C#N)c3nc4ccccc4nc32)cc1OC | 4.14
COc1ccc(-c2nc(CS(=O)CC(=O)NC3CCCCCC3)c(C)o2)cc1 (stereo not drawn) | 10.6
S=C(NCCc1cnc[nH]1)NC1CCCC1 | 23.2

SMILES | hERG current change (%, negative = inhibition) at 10uM [%]
CCN(CC)C(=O)CSc1nc2cc3c(cc2c(=O)n1Cc1ccc(OC)cc1)OCO3 | 12.1
O=C(OCC(=O)N1CCOCC1)c1ccc(N2CCOCC2)c([N+](=O)[O-])c1 | 19.9
COc1ccc(NC(=S)N(CCCN2CCOCC2)C(C)c2cc3ccccc3o2)cc1 (stereo not drawn) | -78.4
CC(C)C(CCN1C(=O)CCC1=O)C1CCOC(C)(C)C1 (stereo not drawn) | 4.36
COc1cc(O)c(NC(C)=O)c2nonc12 | 11.2
CCOC(=O)c1sc(SCC(=O)Nc2ccc(N(C)C)cc2)nc1N | -13
CC(OC(=O)CCC(=O)c1cccs1)C(=O)NC1CCCCC1C (stereo not drawn) | -6.24
CCc1ccccc1NC(=S)N(CCc1ccncc1)C(C)C | -29.6
Cc1c(Cl)c([N+](=O)[O-])nn1CCCC(=O)Nc1cccnc1 | -2.96
COc1ccc(/C=C/C(=O)NCCCN2CCOCC2)cc1 | -29.4
O=C(Nc1ccc(Cl)cc1)c1ccc(Br)cc1F | 14.4
CCOC(=O)c1cccc(NC(=O)/C(=C\c2ccccc2)NC(=O)c2ccccc2Cl)c1 | 3.62
CC(C)N(Cc1nc(-c2ccc(Cl)cc2)no1)Cc1nccn1C | -50.4
Cn1c2ccccc2c2nnc(N/N=C/c3ccc(O)cc3)nc21 | -0.978
CN(Cc1ccc(-n2cccn2)cc1)Cc1nc(-c2cnccn2)no1 | -58.2
COc1cccc(NC(=O)CN(C)C(=O)c2oc3c(ccc4ccccc43)c2C)c1 | -0.74
CNC(=S)NNC(=O)c1ccc(N(C)C)cc1 | 0.516
NC(=O)CSc1nnc(-c2ccco2)n1-c1ccccc1 | 16.1
C/C(=N\NC(=O)CNc1cccc2ccccc12)c1ccccc1 | 10.2
C=CCc1cccc(C2Nc3ccccc3C(=O)N2O)c1O (stereo not drawn) | 7.52
COc1ccc2[nH]c(=O)c(CN(CCCN(C)C)C(=O)Nc3ccccc3)cc2c1 | -29.2
Cc1nn(Cc2ccc(Cl)cc2)c(C)c1NC(=O)c1c(-c2ccccc2)noc1C | -65.1

SMILES | hERG current change (%, negative = inhibition) at 10uM [%]
c1coc(-c2nc3c4c5c(sc4ncn3n2)CCCC5)c1 | 10.6
Cc1ccc2nc3c(cc(C(=O)NC4CCCCC4)c(=N)n3C3CCCCC3)c(=O)n2c1 | -74.7
COc1ccc(N(CC(=O)NC2CCCC2)S(=O)(=O)c2c(C)[nH]c(=O)[nH]c2=O)cc1 | 10.2
O=C(NCC1CCCCC1)C1(CC2CC(c3ccc(Cl)cc3)=NO2)CCNCC1 (stereo not drawn) | -71.6
O=C(NCCNc1ccc(Cl)cc1[N+](=O)[O-])c1ccccc1F | 3.81
COc1ccc(CNc2ncc(-c3ccc(Cl)cc3)n2C)c(OC)c1OC.O=C(O)C(=O)O | -47
COC(=O)c1ccccc1NC(=O)c1ccc(Cn2cc(Cl)cn2)o1 | 4.21
O=C(CCN1C(=O)c2ccccc2C1=O)NNC(=O)c1ccc(Cl)cc1Cl | 6.82
COCc1c(C(=O)N2CCN(c3ncccn3)CC2)oc2ccccc12 | -7.68
COc1ccc(C(=O)CNc2ccccc2Br)cc1 | 18.8
CC(C)(C)c1ccc(C(=O)NCCCNC(=O)c2cccnc2)cc1 | 11.7
CCN(CC)CCCNC(=O)c1[nH]c(C)c(C(=O)NC2CCCCC2)c1C | 12.9
O=C(Nc1ccc(N2CCCCCC2)cc1)c1ccc[nH]1 | -15.6
O=C(Cn1cc(C(F)(F)F)ccc1=O)N/N=C/c1ccccc1O | -7.65
CCN1CCCC1CNCc1cccc(OC)c1OCc1ccccc1.Cl (stereo not drawn) | -26.9
CCN1CCc2c(C#N)c(NCc3ccccc3)nc(NCCO)c2C1 | -51.6
Fc1ccc2c(-c3cccc(C(F)(F)F)c3)c(-c3ccccc3)ncc2c1 | 14.1
CC(=O)N1c2c(cc(Br)cc2S(=O)(=O)N2CCOCC2)CC1C (stereo not drawn) | -0.158
CSc1ncc(F)c(N(CCO)CCO)n1 | 10.5
COc1ccc(C(O)(CCN2CCCCC2)C2CCCCC2)cc1.Cl (stereo not drawn) | -27.4
Cc1cccc(C(=O)NC2CCN(C(=S)NCc3ccco3)CC2)c1 | -46.7
O=C1CC(c2ccco2)CC2=C1C=Nc1ccccc1N2 (stereo not drawn) | -24.9

SMILES | hERG current change (%, negative = inhibition) at 10uM [%]
Cc1ccccc1CN1C[C@@H]2C[C@@H](c3cn[nH]c3-c3ccc(F)cc3)N3CCC[C@@]23C1=O | -52.2
CC1CCc2sc(C(=O)NC3CCCCC3)cc2C1 (stereo not drawn) | -5.4
COc1ccccc1N1CCN(C(=O)C(=O)c2c[nH]c3ccccc23)CC1 | 0.156
O=C(CCc1nc2ccccc2c(=O)[nH]1)N1CCN(c2ccc(F)cc2)CC1 | -68
Cc1cc(N2CCOCC2)n2nc(C)c(-c3ccccc3)c2n1 | 9.17
CN(Cc1ccccc1)C(=O)C1CCN(S(=O)(=O)c2cc([N+](=O)[O-])ccc2Cl)CC1 | -54.6
CCCCCCCCn1c(=O)c(C(=O)OC)c(N)c2ccccc21 | 3.02
CN(C)c1nc2n(c(=O)n1)CCO2 | 20.3
CCc1ccc(CN(C)C(=O)CC2C(=O)NCCN2Cc2ccoc2)cc1 (stereo not drawn) | 4.18
Cc1ccccc1NS(=O)(=O)c1ccc(OCCNS(C)(=O)=O)cc1 | -4.01
O=C(c1cccc(S(=O)(=O)N2CCOCC2)c1)N(Cc1ccco1)Cc1cccs1 | -68.5
CN(C)C(=O)/C(=C/c1ccc(-c2cccc([N+](=O)[O-])c2)o1)NC(=O)c1ccccc1 | -21.3
CSCCC(NC(=O)c1ccccc1Cl)C(=O)NNC(=O)c1csc(N2CCOCC2)n1 (stereo not drawn) | -29.9
CCOC(=O)c1[nH]cnc1C(=O)Nc1ccc([N+](=O)[O-])cc1 | 4.57
Cc1ccc(C=Nc2ccc(N(C)C)cc2)o1 | -0.267
CCOc1ccc(CCNc2cc(C)nc3ncnn23)cc1OCC | -5
Cc1nc2c(C#N)cnn2c2c1CCN(Cc1ccccc1)N2C | -58
COc1ccc(S(=O)(=O)N2CCC(C(=O)N3CCc4ccccc4C3)CC2)cc1OC | -27.4
Cc1ccc([N+](=O)[O-])c(OCCCN2CCC(Cc3ccccc3)CC2)c1.O=C(O)C(=O)O | -89.6
COc1ccc(OC)c(NC(=O)COC(=O)c2c3c(nc4ccccc24)CCCC3)c1 | 1.03
CCc1ccccc1OCC(=O)N(CC)CC(=O)NCc1ccc(F)cc1 | 8
